# Measurements taken from PubChem BioAssay (Tox21).
# Records with an inconclusive call do not appear. Where a call stands in place of a potency, no number is given. Calls of active or inactive are those of the source. Unless noted, the call rests on the fitted dose curve; in most records, active means well fitted curve in the direction sought with a large enough effect in the repeat runs; inconclusive means weak or mixed curves; inactive means no such curve, though single readings can be large; an effect the other way counts as inactive or inconclusive.
# Biological target: Retinoic acid receptor RXR-alpha (Homo sapiens) (UniProt P19793)
# Test: qHTS assay to identify small molecule agonists of the RXR signaling pathway (AID 1159527; calls by dose curve; further: nearly all actives have a fitted effect of over 35% in size)
# Details: HEK293T RXRa-UAS-bla, beta-lactamase ratio, 16 h; series mostly up to 76.8 µM; activation: at the top concentration
# In short: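 Cells plated at 2,000/well, rested 5 hr at 37 C, pin-dosed with DMSO compound solutions, incubated 16 hr, then loaded with B/G FRET substrate for 2 hr at RT before dual-emission fluorescence reading.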
# Retinoic acid receptor RXR-alpha (Homo sapiens), sequence (P19793 whole entry, looked up): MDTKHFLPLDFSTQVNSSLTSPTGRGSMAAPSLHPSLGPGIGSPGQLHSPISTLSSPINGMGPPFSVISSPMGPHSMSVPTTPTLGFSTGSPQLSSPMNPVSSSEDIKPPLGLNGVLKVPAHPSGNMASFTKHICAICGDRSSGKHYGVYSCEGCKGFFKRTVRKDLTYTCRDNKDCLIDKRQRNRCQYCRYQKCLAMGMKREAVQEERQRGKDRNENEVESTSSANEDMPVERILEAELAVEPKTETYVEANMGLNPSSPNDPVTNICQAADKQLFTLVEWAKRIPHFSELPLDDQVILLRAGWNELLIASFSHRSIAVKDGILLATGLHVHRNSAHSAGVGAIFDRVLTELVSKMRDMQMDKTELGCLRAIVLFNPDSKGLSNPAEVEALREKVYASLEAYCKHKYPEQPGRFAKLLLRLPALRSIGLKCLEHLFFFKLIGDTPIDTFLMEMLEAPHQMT
Structure (SMILES),Potency,activation
Cn1cnc2c1c(=O)[nH]c(=O)n2C,inactive,–
Cc1cccc2ccccc12,inactive,–
CC(C)Cc1ccc(C(C)C(=O)O)cc1 (configuration not stated),–,-0.0922% [at 35.3 µM] (inactive)
CN(C)C=O,inactive,–
CC(=O)Oc1ccccc1C(=O)O,inactive,–
CCN(CC)CCOC(=O)c1ccc(N)cc1,inactive,–
Cc1cnc(NC(=O)C2=C(O)c3ccccc3S(=O)(=O)N2C)s1,inactive,–

# Test system: not listed separately
# Test: qHTS assay to identify small molecule agonists of the RXR signaling pathway - cell viability counter screen (AID 1159529);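 further: HEK 293T cells carrying an RXR-alpha UAS beta-lactamase reporter; nearly all actives have a fitted effect of over 50% in size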
# Details: RXR-alpha-bla HEK293T viability, CellTiter-Glo, 16 h; series mostly up to 76.8 µM; activity change, negative = cytotoxicity: at the top concentration
# In short: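 Steps: seed RXR-alpha-UAS-bla HEK 293T cells in assay medium containing 2% charcoal-stripped FBS; incubate 5 hr; add compounds in DMSO; incubate 16 hr at 37 C; after the bla read, add CellTiter-Glo and read luminescence at 30 min.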
row,Structure (SMILES),Potency
1,CC(C)(C)NCC(O)c1ccc(O)c(CO)c1 (configuration not stated),inactive
2,C[C@]12C[C@H](O)[C@H]3[C@@H](CCC4=CC(=O)CC[C@@]43C)[C@@H]1CC[C@@H]2C(=O)CO,inactive
3,NC(=O)NO,inactive
4,C=C(C)C(N)=O,inactive
5,Cc1cccc(C)c1O,inactive
6,C=CCOC(=O)CC(C)C,inactive
7,O=C(O)CN(CC(=O)O)CC(=O)O,inactive
8,CC(C)CC(C)CC(O)CC(C)C (configuration not stated),inactive
9,CCCCNC(=O)NS(=O)(=O)c1ccc(N)cc1,inactive
10,CCCCCCCCOc1ccc(C(=O)c2ccccc2)c(O)c1,inactive
11,N[C@@H](Cc1c[nH]c2ccccc12)C(=O)O,inactive
12,C[C@]12CC[C@@H]3c4ccc(O)cc4C[C@@H](CCCCCCCCCS(=O)CCCC(F)(F)C(F)(F)F)[C@H]3[C@@H]1CC[C@@H]2O (some centres not stated),inactive
13,O=c1cc[nH]c(=O)[nH]1,inactive
14,N[C@@H](Cc1c[nH]c2ccc(O)cc12)C(=O)O,inactive
15,CC(=O)c1ccc(S(=O)(=O)NC(=O)NC2CCCCC2)cc1,inactive
16,CCCCCCCC(=O)OCC(O)CO (configuration not stated),inactive
17,OCCCc1ccccc1,inactive
18,CN/C(=C\[N+](=O)[O-])NCCSCc1ccc(CN(C)C)o1,inactive
19,CC1(C)O[C@@H]2[C@@H](CO[C@@]3(COS(N)(=O)=O)OC(C)(C)O[C@@H]23)O1,inactive
20,NC(=O)OCC(COC(N)=O)c1ccccc1,inactive
21,C=C(C)OC(C)=O,inactive
22,O=C1CCCCCN1,inactive
23,NC(=O)N1c2ccccc2C=Cc2ccccc21,inactive
24,Cn1cnc2c1c(=O)[nH]c(=O)n2C,inactive
25,Cc1cccc2ccccc12,inactive
26,CC(C)Cc1ccc(C(C)C(=O)O)cc1 (configuration not stated),inactive
27,CN(C)C=O,inactive
28,CC(=O)Oc1ccccc1C(=O)O,inactive
29,CCN(CC)CCOC(=O)c1ccc(N)cc1,inactive
30,Cc1cnc(NC(=O)C2=C(O)c3ccccc3S(=O)(=O)N2C)s1,inactive

# Test system: not listed separately
# Test: qHTS assay to identify small molecule antagonists of the retinoid acid receptor (RAR) signaling pathway - cell viability counter screen (AID 1159551); further: nearly all actives have a fitted effect of over 35% in size
# Details: C3RL4 cells viability, ATP luminescence (CellTiter-Glo), 6 h; series mostly up to 92.4 µM; activity change, negative = cytotoxicity: at the top concentration
# In short: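 In this counter screen, the RARE-luciferase line C3RL4 was exposed for 6 h at 37 C and 5% CO2 to compounds with retinol at 1 uM final. Cellular ATP, read by luminescence, served as the viability measure.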
row,Structure (SMILES),outcome
1,CC(C)(C)NCC(O)c1ccc(O)c(CO)c1 (configuration not stated),inactive
2,C[C@]12C[C@H](O)[C@H]3[C@@H](CCC4=CC(=O)CC[C@@]43C)[C@@H]1CC[C@@H]2C(=O)CO,inactive
3,NC(=O)NO,inactive
4,C=C(C)C(N)=O,inactive
5,Cc1cccc(C)c1O,inactive
6,C=CCOC(=O)CC(C)C,inactive
7,O=C(O)CN(CC(=O)O)CC(=O)O,inactive
8,CC(C)CC(C)CC(O)CC(C)C (configuration not stated),inactive
9,CCCCNC(=O)NS(=O)(=O)c1ccc(N)cc1,inactive
10,CCCCCCCCOc1ccc(C(=O)c2ccccc2)c(O)c1,inactive
11,N[C@@H](Cc1c[nH]c2ccccc12)C(=O)O,inactive
12,C[C@]12CC[C@@H]3c4ccc(O)cc4C[C@@H](CCCCCCCCCS(=O)CCCC(F)(F)C(F)(F)F)[C@H]3[C@@H]1CC[C@@H]2O (some centres not stated),inactive
13,O=c1cc[nH]c(=O)[nH]1,inactive
14,N[C@@H](Cc1c[nH]c2ccc(O)cc12)C(=O)O,inactive
15,CC(=O)c1ccc(S(=O)(=O)NC(=O)NC2CCCCC2)cc1,inactive
16,CCCCCCCC(=O)OCC(O)CO (configuration not stated),inactive
17,OCCCc1ccccc1,inactive
18,CN/C(=C\[N+](=O)[O-])NCCSCc1ccc(CN(C)C)o1,inactive
19,CC1(C)O[C@@H]2[C@@H](CO[C@@]3(COS(N)(=O)=O)OC(C)(C)O[C@@H]23)O1,inactive
20,NC(=O)OCC(COC(N)=O)c1ccccc1,inactive
21,C=C(C)OC(C)=O,inactive
22,O=C1CCCCCN1,inactive
23,NC(=O)N1c2ccccc2C=Cc2ccccc21,inactive
24,Cn1cnc2c1c(=O)[nH]c(=O)n2C,inactive
25,Cc1cccc2ccccc12,inactive
26,CC(C)Cc1ccc(C(C)C(=O)O)cc1 (configuration not stated),inactive
27,CN(C)C=O,inactive
28,CC(=O)Oc1ccccc1C(=O)O,inactive
29,CCN(CC)CCOC(=O)c1ccc(N)cc1,inactive
30,Cc1cnc(NC(=O)C2=C(O)c3ccccc3S(=O)(=O)N2C)s1,inactive

# Test system: not listed separately
# Test: qHTS assay to identify small molecule antagonists of the retinoic acid receptor (RAR) signaling pathway (AID 1159552; further: nearly all actives have a fitted effect of over 50% in size)
# Details: C3RL4 RARE luciferase reporter, retinol-stimulated, 6 h; series mostly up to 92.4 µM; activity, negative = inhibition: at the top concentration
# In short: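 Retinol at 1 uM final stimulated RARE-luciferase expression in C3RL4 cells exposed to test compounds for 6 hr at 37 C. Reduced luminescence, read 30 min after detection reagent, indicated pathway antagonism.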
row,Structure (SMILES),Potency
1,CC(C)(C)NCC(O)c1ccc(O)c(CO)c1 (configuration not stated),inactive
2,C[C@]12C[C@H](O)[C@H]3[C@@H](CCC4=CC(=O)CC[C@@]43C)[C@@H]1CC[C@@H]2C(=O)CO,inactive
3,NC(=O)NO,inactive
4,C=C(C)C(N)=O,inactive
5,Cc1cccc(C)c1O,inactive
6,C=CCOC(=O)CC(C)C,inactive
7,O=C(O)CN(CC(=O)O)CC(=O)O,inactive
8,CC(C)CC(C)CC(O)CC(C)C (configuration not stated),inactive
9,CCCCNC(=O)NS(=O)(=O)c1ccc(N)cc1,inactive
10,CCCCCCCCOc1ccc(C(=O)c2ccccc2)c(O)c1,inactive
11,N[C@@H](Cc1c[nH]c2ccccc12)C(=O)O,inactive
12,C[C@]12CC[C@@H]3c4ccc(O)cc4C[C@@H](CCCCCCCCCS(=O)CCCC(F)(F)C(F)(F)F)[C@H]3[C@@H]1CC[C@@H]2O (some centres not stated),inactive
13,O=c1cc[nH]c(=O)[nH]1,inactive
14,N[C@@H](Cc1c[nH]c2ccc(O)cc12)C(=O)O,inactive
15,CC(=O)c1ccc(S(=O)(=O)NC(=O)NC2CCCCC2)cc1,inactive
16,CCCCCCCC(=O)OCC(O)CO (configuration not stated),inactive
17,OCCCc1ccccc1,inactive
18,CN/C(=C\[N+](=O)[O-])NCCSCc1ccc(CN(C)C)o1,inactive
19,CC1(C)O[C@@H]2[C@@H](CO[C@@]3(COS(N)(=O)=O)OC(C)(C)O[C@@H]23)O1,inactive
20,NC(=O)OCC(COC(N)=O)c1ccccc1,inactive
21,C=C(C)OC(C)=O,inactive
22,O=C1CCCCCN1,inactive
23,NC(=O)N1c2ccccc2C=Cc2ccccc21,inactive
24,Cn1cnc2c1c(=O)[nH]c(=O)n2C,inactive
25,Cc1cccc2ccccc12,inactive
26,CC(C)Cc1ccc(C(C)C(=O)O)cc1 (configuration not stated),inactive
27,CN(C)C=O,inactive
28,CC(=O)Oc1ccccc1C(=O)O,inactive
29,CCN(CC)CCOC(=O)c1ccc(N)cc1,inactive
30,Cc1cnc(NC(=O)C2=C(O)c3ccccc3S(=O)(=O)N2C)s1,inactive
